Test in all cases: NCI-60 one-dose screen, 48 h (100 = growth as untreated, 0 = no growth, -100 = all killed)
Conditions in all cases: 10 µM unless noted

The test system of assay [1] is NCI-H23 lung.
Assay [2] concerns NCI-H226 lung.
The subject of assay [3] is NCI-H322M lung.
Assay [4] deals with HOP-62 NSCLC.
Assay [5] relates to NCI-H460 lung.
Assay [6] relates to HOP-92 NSCLC.
In assay [7] the test system is NCI-H522 lung.
Assay [8] relates to A549/ATCC NSCLC.
Assay [9] relates to 786-0 renal.
Assay [10] concerns COLO 205 colon.

About 83,000 compounds went through this panel and 20% of them were active in at least one assay; those are over-represented in the sample as a whole.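 Step 1: grow cells in 96-well plates. Step 2: add test compound at a single concentration. Step 3: incubate 48 h. Step 4: record percent growth.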 Values without a mark were called inactive. Active and inactive are the calls of the source. The calls were made as follows: active = growth percent below 10; inactive = the rest.

Consider `COc1ccc(/C=c2\sc3n(c2=O)C2C(NN=3)N(C)C(=O)N2C)cc1` (stereo not given), for which the growth is 36.3% in [1]; 94.1% in assay [2]; 46.6% in [3]; 21% in assay [4]; 9.54% (active) in assay [5]; 54.7% in assay [6]. Besides, the growth in assay [7] was 10.1%; in assay [8] it was 33%; in assay [9], 23%; in assay [10], -8.52% (active).
Turning to `CC(=O)Nc1nc(C(=O)N2N=C(C)/C(=C/c3ccc(Cl)cc3)C2=O)cs1`, the growth is 102% in [1]; 106% in assay [2]; 99% in [3]; 97% in assay [4]; 105% in assay [5]; 95.7% in assay [6]. Further, the growth in assay [7] is 44.7%; in assay [8] it was 103%; in assay [9], 100%; in [10] it was 104%.
Take `Cc1ccc(Oc2nc3ccccc3cc2-c2nnc(Cn3c(COc4ccccc4)nc4ccccc43)o2)cc1`: the growth in assay [1] was 66.5%; in [2] it was 64.9%; in assay [3], 92.3%; in assay [4], 49.8%; in assay [5], 94.1%; in assay [6], 14.2%. The growth is 70.2% in [7], 81.3% in [8], 62.7% in [9] and 84.6% in [10].
With `CCn1cc(C(=O)O)c(=O)c2cc(F)c(N3CCN(S(=O)(=O)c4ccc(Cl)cc4Cl)CC3)cc21`, the growth in assay [1] is -3.58% (active); in [2], 13.1%; in [3], -5.57% (active); in [4], 19.5%; in assay [5], 10.9%; in [6], -9.06% (active). Moreover, the growth in [7] is -75.8% (active); in assay [8], 2.05% (active); in assay [9], 18.7%; in assay [10], -59.8% (active).
As to `COC(=O)CC/C(C)=N\Nc1ccc([N+](=O)[O-])cc1`, the growth in assay [1] is 95.8%; in assay [2] it was 76.3%; in assay [3] it was 76.5%; in [4] it was 59.7%; in assay [5], 24.8%; in assay [6], 92.7%. Moreover, the growth was 38.4% in assay [7], 24.6% in assay [8], 75.4% in assay [9] and 54% in assay [10].
Consider `CC(CCc1ccccc1)NC(=O)c1n[nH]c(=O)c2ccccc12` (stereo not given), for which the growth in [1] is 116%; in assay [2], 103%; in [3], 89.7%; in assay [4], 92.1%; in assay [5] it was 110%; in assay [6], 61.2%. In addition, the growth is 82.4% in assay [7], 95.8% in assay [8], 107% in assay [9] and 115% in assay [10].
In the case of `COc1cc(NCCN=C(N)NC(N)=NC(C)C)c2ncccc2c1`, the growth is 44.7% in [1]; 94.7% in assay [2]; 47.4% in assay [3]; 94.8% in [4]; 82.1% in [5]; 33.2% in assay [6]. The growth was -3.01% (active) in assay [7], 91.4% in assay [8], 105% in [9] and 20.4% in [10].
For the compound `COc1cc(/C=C/C(=O)c2ccccc2O)ccc1OCCCOc1cc2c(cc1OC)C(=O)N1CCC[C@H]1C=N2`, the growth in [1] is 3.19% (active); in assay [2], -3.94% (active); in assay [3] it was -10.6% (active); in [4], 9.86% (active); in assay [5] it was -18.1% (active); in assay [6], -27.4% (active). Further, the growth in [7] is -9.43% (active); in [8] it was 6.93% (active); in [9], -44.8% (active); in assay [10] it was -3.82% (active).
For the compound `Nc1nc(-c2ccccc2)cs1`, the growth in assay [1] is 111%; in assay [2] it was 93.3%; in assay [3], 109%; in assay [4], 97%; in assay [5] it was 109%; in assay [6], 101%. In addition, the growth is 102% in assay [7], 95.6% in assay [8], 105% in assay [9] and 108% in [10].
Take `COc1ccc(-c2nnc(COc3ccc(NS(=O)(=O)c4ccc(OC)cc4)cc3F)o2)cc1`: the growth in [1] is 56.6%; in [2], 57.9%; in [3], 83.6%; in assay [4] it was 93.9%; in assay [5], 77.8%; in assay [6] it was 70.9%. Further, the growth in [7] is 49.2%; in assay [8], 62.8%; in [9], 74.8%; in [10] it was 70.6%.
Consider `COc1ccc(/C=C/c2nc(N3CCOCC3)c3cc(F)c(F)cc3n2)cc1OC`, for which the growth was 34.8% in assay [1]; 33.2% in [2]; 70.2% in assay [3]; 86.8% in assay [4]; 36.4% in [5]; 33.7% in [6]. Besides, the growth in [7] was 26%; in [8], 30.9%; in assay [9], 45.4%; in assay [10], 15.6%.
In the case of `CC1=C(C#N)C(C)(C)C(C#N)=C(C)N1`, the growth in [1] was 102%; in assay [2], 105%; in assay [3], 109%; in [4], 109%; in [5] it was 106%; in [6] it was 95.6%. Also, the growth is 104% in assay [7], 101% in assay [8], 105% in assay [9] and 115% in [10].
With `CCCS(=O)(=O)c1nc(NC2CC2)cc(-c2ccc3c(ccn3C3CC(C)(C)NC(C)(C)C3)c2)n1`, the growth in assay [1] was 10%; in assay [2], -63% (active); in assay [3] it was 32.5%; in assay [4], 7.4% (active); in assay [5], -74.1% (active); in assay [6] it was 87.6%. Further, the growth is -64.1% (active) in [7], -61.4% (active) in [8], -87.3% (active) in [9] and -48.8% (active) in assay [10].
Take `O=S(=O)(NCCCNc1nccc(-c2c(-c3ccc(O)cc3)nc3sccn23)n1)c1ccc(F)cc1`: the growth is 1.81% (active) in [1]; 3.13% (active) in assay [2]; 17.6% in assay [3]; 10% in assay [4]; 1.37% (active) in assay [5]; 12.3% in assay [6]. Moreover, the growth in assay [7] was -1.49% (active); in [8] it was 15.9%; in [9], 16.4%; in [10] it was 1.03% (active).
Turning to `Cc1nc(Nc2cccnc2)sc1C(=O)/C=C/c1ccc(F)cc1`, the growth was 82.3% in [1]; 55.7% in assay [2]; 47.9% in assay [3]; 30.4% in assay [4]; 59.8% in assay [5]; 88.6% in [6]. Further, the growth was 52% in assay [7], 25.2% in assay [8], 13.8% in assay [9] and 56.4% in assay [10].
As to `CC(=O)n1cc([C@H]2CC[C@H](c3cn(C(C)=O)c4ccccc34)c3c2[nH]c2ccccc32)c2ccccc21`, the growth in [1] was 75.7%; in [2], 89.4%; in assay [3], 77.6%; in assay [4] it was 70.7%; in assay [5] it was 90.4%; in [6], 85.3%. For the same compound, the growth was 65.1% in assay [7], 70% in assay [8], 93.5% in [9] and 94.5% in assay [10].
With `CCCCn1c(=O)c(C2CNC(=O)c3ccccc3N2)cc2ccccc21` (stereo not given), the growth in assay [1] was 95%; in [2] it was 111%; in [3], 111%; in assay [4], 91.8%; in [5], 102%; in assay [6], 95.2%. Moreover, the growth in assay [7] was 92.5%; in assay [8], 97.1%; in assay [9], 92.4%; in assay [10] it was 111%.
As for `CCn1cc(C(=O)O)c(=O)c2cc(F)c(N3CCN(S(=O)(=O)c4ccc(OC)c(OC)c4)CC3)cc21`, the growth in assay [1] was 99.6%; in [2], 95.9%; in assay [3], 102%; in [4] it was 100%; in assay [5] it was 108%; in assay [6] it was 91.5%. The growth in assay [7] was 90.6%; in assay [8], 105%; in [9] it was 99.5%; in assay [10], 99.3%.
In the case of `COc1ccc(-c2nc(-c3ccccc3)c(-c3ccccc3)n2C2CC2)cc1OC1CCCCC1`, the growth in assay [1] was 72.6%; in [2], 94%; in assay [3] it was 80.4%; in assay [4], 85%; in assay [5], 30.9%; in assay [6] it was 90.2%. The growth is 64.2% in [7], 53.3% in assay [8], 74% in assay [9] and 79.9% in [10].
Consider `CCCCCCCCCCCCCCCCCCOc1cccc(CCOP(=O)(O)OCC[N+](C)(C)C)c1`, for which the growth in [1] was 96.3%; in [2] it was 95.3%; in assay [3] it was 105%; in [4], 72.2%; in assay [5] it was 60.7%; in assay [6], 72.9%. Further, the growth was 72% in assay [7], 84.9% in assay [8], 91.2% in assay [9] and 97.4% in assay [10].
For the compound `Cc1cccc(NC(=O)c2sc3nc4c(cc3c2N)CCC4)c1C`, the growth in [1] was 36%; in [2], 43.7%; in assay [3], 40.1%; in [4] it was 35.6%; in assay [5] it was 10.8%; in assay [6], 17.7%. The growth is -16.5% (active) in [7], 18.6% in [8], 42.7% in assay [9] and 6.68% (active) in assay [10].
With `CC(C)(C)OC(=O)N1C/C(=C\c2cccs2)C(=O)/C(=C/c2cccs2)C1`, the growth in assay [1] is 96.3%; in assay [2] it was 93.1%; in assay [3], 94.3%; in [4] it was 89%; in assay [5], 105%; in assay [6] it was 82.2%. The growth in [7] was 79.5%; in assay [8], 86.9%; in assay [9], 81.4%; in assay [10], 117%.
With `CCOC(=O)c1cc(/C(=N\O)c2cc(OC)c(OC)c(OC)c2)n2cc(C)cc(C)c12`, the growth is 55.2% in [1]; 74.3% in assay [2]; 66.2% in [3]; 32.3% in [4]; 4.9% (active) in [5]; 51.9% in assay [6]. Also, the growth is -10.6% (active) in [7], 34.9% in assay [8], 19.1% in [9] and 11.5% in [10].
With `Nc1c(C(=O)Nc2cccc([N+](=O)[O-])c2)sc2nc3c(cc12)C(O)CCC3` (stereo not given), the growth in assay [1] was 67.6%; in assay [2] it was 80.8%; in assay [3], 78.2%; in assay [4], 55.1%; in assay [5], 28.2%; in assay [6] it was 72.1%. Moreover, the growth in assay [7] is 28.3%; in assay [8], 39.2%; in assay [9] it was 68.7%; in assay [10], 40.8%.
For `COc1cc(C(=O)OCCCCCCCCCCC[P+](c2ccccc2)(c2ccccc2)c2ccccc2)ccc1O`, the growth in assay [1] was -18.2% (active); in assay [2] it was 27.9%; in [3] it was 1.65% (active); in [4], -83.8% (active); in assay [5] it was -10.6% (active); in [6], -49.5% (active). The growth was -50.3% (active) in [7], -8.01% (active) in assay [8], 5.62% (active) in [9] and -84.1% (active) in assay [10].
Regarding `COc1cc(-c2nc(-c3nc4ccccc4[nH]3)cc3c2[nH]c2ccccc23)cc(OC)c1OC`, the growth is 41.3% in assay [1]; 72.6% in assay [2]; 73.8% in assay [3]; 45.1% in assay [4]; 30% in assay [5]; 9.1% (active) in [6]. The growth in assay [7] was 57.2%; in assay [8] it was 22.5%; in assay [9], 82.6%; in assay [10], 26.9%.
For `C=C1C(=O)O[C@H]2[C@H]1CC/C(COC(=O)NCCc1ccc(OC)cc1)=C\CC[C@@]1(C)O[C@@H]21`, the growth in assay [1] was 66.6%; in assay [2], 0.324% (active); in assay [3], 88.4%; in [4], 62.6%; in assay [5], 68.7%; in [6], 21.9%. Moreover, the growth was -64.6% (active) in [7], 64.1% in assay [8], -31.9% (active) in assay [9] and -52.6% (active) in [10].

The record behind these values is PubChem BioAssay (NCI).
